Assay results as given in PubChem BioAssay (Tox21).
Values joined by “and” are separate entries in the source; they are usually repeats but may differ in a detail not shown here. Equal values may be shown once. Inconclusive results are not listed. Where a structure was tested more than once in an assay, its records may differ in their call. Active and inactive are the calls of the source. Unless noted, calls come from the whole dose curve; as a rule, active = well fitted curve in the direction sought with a large enough effect in the repeat runs; inconclusive = weak or mixed curves; inactive = no such curve, though single readings can be large; an effect the other way counts as inactive or inconclusive.

How the values were obtained:
[1] = biological target: Estrogen receptor beta (Homo sapiens) (UniProt Q92731); test: qHTS assay to identify small molecule agonists of the estrogen receptor beta (ER-beta) signaling pathway (AID 1259377; active = well fitted activation curve with a large enough effect in the signal ratio in the repeat runs, not every such curve was filed as active; the % refers to the signal ratio)
Summary of the method: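 Agonist mode cell assay in GripTite HEK293T cells expressing an ER-beta fusion that drives beta-lactamase from an Upstream Activator Sequence; 16 hr compound exposure at 37C, then 2 h LiveBLAzer B/G FRET substrate at room temperature, fluorescence read-out.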

[2] = qHTS assay to identify small molecule agonists of the androgen receptor (AR) signaling pathway in the presence of an antagonist - cell viability counter screen (AID 1259379); note: nearly all actives have a fitted effect of over 25% in size; note: potency is the fitted concentration of half-maximal effect
Summary of the method: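 Counter screen for cell viability run in parallel with the AR agonist-mode luciferase assay. MDA-kb2 cells were co-treated with nilutamide (3.0uM final) and compounds, then incubated 16 hr at 37C, and CellTiter-Fluor fluorescence was measured.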

[3] = qHTS assay to identify small molecule agonists of the estrogen receptor beta (ER-beta) signaling pathway - cell viability counter screen (AID 1259380); note: nearly all actives have a fitted effect of over 30% in size; note: potency is the fitted concentration of half-maximal effect
Summary of the method: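 In this qHTS counter screen, HEK293T cells carrying an ER-beta/UAS beta-lactamase reporter, grown in 2% charcoal-stripped FBS, received compound for 16 hr; ATP-based CellTiter-Glo luminescence was then read after 30 min at room temperature.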

[4] = qHTS assay to identify small molecule antagonists of the estrogen receptor beta (ER-beta) signaling pathway - cell viability counter screen (AID 1259382); note: nearly all actives have a fitted effect of over 55% in size; note: potency is the fitted concentration of half-maximal effect
Summary of the method: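 HEK293T ER-beta-UAS-bla, 2% charcoal-stripped FBS; compounds + 1nM E2 16 hr 37C; CellTiter-Glo luminescence, 30 min RT.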

[5] = qHTS assay to identify small molecule agonists or antagonists of the thyroid stimulating hormone receptor (TSHR) signaling pathway - wild type cell line counter screen (AID 1259384; calls by dose curve)
Summary of the method: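 Wild-type Hek293 cells, 800/well, 18 h at 37C, then compound with Ro20-1724 for 30 min RT. cAMP by HTRF (cAMP-d2/anti-cAMP cryptate), 1 h RT, fluorescence read. 15 concentrations, triplicates.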

[6] = biological target: Thyrotropin receptor (Homo sapiens) (UniProt P16473); test: qHTS assay to identify small molecule antagonists of the thyroid stimulating hormone receptor (TSHR) signaling pathway (AID 1259385; calls by dose curve; note: nearly all actives have a fitted effect of over 20% in size; note: potency is the fitted concentration of half-maximal effect)
Summary of the method: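 TSHR-HEK293 cells (800/well) plated 18 h, then compounds with Ro20-1724 and TSH at 1.5 ng/mL final, 30 min at room temperature. cAMP quantified by HTRF (cAMP-d2/anti-cAMP-cryptate, 1 h); 15 concentrations in triplicate.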

[7] = qHTS assay to identify small molecule agonists of the estrogen receptor alpha (ER-alpha) signaling pathway in the presence of an antagonist - cell viability counter screen (AID 1259386);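 note: cells exposed to compounds for 22 h at 37 °C before the viability read; nearly all actives have a fitted effect of over 30% in size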; note: potency is the fitted concentration of half-maximal effect
Summary of the method: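 Steps: 5-day stripped-FBS culture; seed and incubate 24hr; add ICI-182,780 (10.0nM final); pin 15-point compound titration; incubate 22hr at 37C; add CellTiter-Fluor at 21hr; read fluorescence.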

[8] = biological target: Progesterone receptor (Homo sapiens) (UniProt P06401); test: qHTS assay to identify small molecule agonists of the progesterone receptor (PR) signaling pathway (AID 1346784; calls by dose curve; note: nearly all actives have a fitted effect of over 30% in size)
Summary of the method: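 Cells (PR-UAS-bla HEK 293T, GripTite) were plated in assay medium containing 2% charcoal-stripped FBS and incubated 6 hr. Test compounds in DMSO were added for 16 hr at 37C. FRET substrate was then loaded for 2 hr at room temperature before fluorescence reading.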

[9] = biological target: Progesterone receptor (Homo sapiens) (UniProt P06401); test: qHTS assay to identify small molecule antagonists of the progesterone receptor (PR) signaling pathway (AID 1346795; active = well fitted inhibition curve with a large enough effect in the signal ratio in the repeat runs, not every such curve was filed as active; the % refers to the signal ratio; note: potency is the fitted concentration of half-maximal effect)
Summary of the method: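 Antagonist mode: compounds tested against 1 nM (final) promegestone stimulation in HEK293T cells expressing PR-UAS-bla reporter, 16 hr at 37C, 5% CO2; beta-lactamase activity detected via B/G FRET substrate after 2 hr at room temperature.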

[10] = qHTS assay to identify small molecule antagonists of the progesterone receptor (PR) signaling pathway - cell viability counter screen (AID 1346798); note: nearly all actives have a fitted effect of over 50% in size; note: potency is the fitted concentration of half-maximal effect
Summary of the method: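 Counter screen for cytotoxicity: viability of PR-UAS-bla HEK293T cells was measured with CellTiter-Glo luminescence following 16 hr compound exposure in the presence of R5020.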

[11] = qHTS assay to identify small molecule agonists of the progesterone receptor (PR) signaling pathway - cell viability counter screen (AID 1346799; calls by dose curve; note: nearly all actives have a fitted effect of over 45% in size; note: potency is the fitted concentration of half-maximal effect)
Summary of the method: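 Cells (PR-UAS-bla HEK293T) are plated at 3,000/well in 2% charcoal-stripped FBS medium, rested 6 hr, dosed and incubated 16 hr at 37C. CellTiter-Glo is then added and luminescence measured after 30 min at room temperature.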

[12] = qHTS assay to identify small molecule antagonists of the TGF-beta/Smad signaling pathway - cell viability counter screen (AID 1346824); note: nearly all actives have a fitted effect of over 50% in size; note: potency is the fitted concentration of half-maximal effect
Summary of the method: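 SBE-bla HEK 293T cells, incubated overnight, then compound plus 0.25 ng/mL TGF-beta1 (stock added) for 5 hr at 37 C. Viability was read in the same wells by CellTiter-Glo luminescence after 30 min at room temperature.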

[13] = qHTS assay to identify small molecule agonists of the TGF-beta/Smad signaling pathway - cell viability counter screen (AID 1346829); note: nearly all actives have a fitted effect of over 45% in size; note: potency is the fitted concentration of half-maximal effect
Summary of the method: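 Compound-treated SBE-bla HEK 293T cells (5 hr, 37 C) were assessed for viability with CellTiter-Glo in parallel with the reporter read.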

[14] = qHTS assay to identify small molecule agonists of the TGF-beta/Smad signaling pathway (AID 1346859; active = well fitted activation curve with a large enough effect in the signal ratio in the repeat runs, not every such curve was filed as active; the % refers to the signal ratio; note: potency is the fitted concentration of half-maximal effect; for activation: series mostly up to about 77 µM)
Summary of the method: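 Reporter line: HEK 293T with stably integrated SBE-controlled beta-lactamase. Compound exposure lasts 5 hr at 37 C and 5% CO2; substrate loading follows for 2 hr at room temperature, with emission read at 460 and 530 nm.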

[15] = biological target: Thyrotropin-releasing hormone receptor (Homo sapiens) (UniProt P34981); test: qHTS assay to identify small molecule antagonists of the thyrotropin-releasing hormone receptor (TRHR) signaling pathway (AID 1346877; active = well fitted inhibition curve with a large enough effect in the repeat runs, not every such curve was filed as active; note: series mostly up to about 51 µM)
Summary of the method: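 Human TRHR in HEK293 cells; inhibition of the intracellular calcium rise triggered by 1 nM TRH was followed by fluorescence over 3 min. Compounds were run at 15 concentrations, three replicates each.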

[16] = biological target: Thyrotropin-releasing hormone receptor (Homo sapiens) (UniProt P34981); test: qHTS assay to identify small molecule agonists of the thyrotropin-releasing hormone receptor (TRHR) signaling pathway (AID 1346891; calls by dose curve;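 note: HEK293 cells expressing TRHR with calcium dye readout; series mostly up to about 58 µM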)
Summary of the method: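 Cells: TRHR-Hek293, seeded and incubated 18 h. Dye loading: 2 h at 37 °C. Compound added from DMSO stock by pin tool. Read-out: kinetic calcium fluorescence over 3 min.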

[17] = Human pregnane X receptor (PXR) small molecule agonists, qHTS cell viability counter screen (AID 1346977); note: nearly all actives have a fitted effect of over 50% in size; note: potency is the fitted concentration of half-maximal effect
Summary of the method: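 Cytotoxicity counter screen run in the same wells as the PXR luciferase assay, using PXR-Luc HepG2 cells in charcoal-stripped serum medium. Viability: CellTiter-Fluor fluorescence after 24hr compound treatment.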

[18] = biological target: Estrogen receptor (Homo sapiens) (UniProt P03372); test: qHTS assay to identify small molecule agonists of the estrogen receptor alpha (ER-alpha) signaling pathway in the presence of an antagonist (AID 1259383; calls by dose curve; note: top concentration of the series differs between compounds; nearly all actives have a fitted effect of over 15% in size)
Summary of the method: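 ER-alpha agonism measured under antagonist challenge: 10.0nM ICI-182,780 (final) plus compound, 15 concentrations, 22hr, VM7Luc4E2 ERE-luciferase cells. Read by luminescence.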

[19] = biological target: Androgen receptor (Homo sapiens) (UniProt P10275); test: qHTS assay to identify small molecule agonists of the androgen receptor (AR) signaling pathway in the presence of an antagonist (AID 1259381; calls by dose curve; note: nearly all actives have a fitted effect of over 15% in size)
Summary of the method: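 AR antagonist background: nilutamide 3.0uM final. Cell line: MDA-kb2, MMTV-driven luciferase, responsive to both AR and GR. Exposure 16hr, 37C, no CO2; ONE-Glo luminescence.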

[20] = biological target: Estrogen receptor beta (Homo sapiens) (UniProt Q92731); test: qHTS assay to identify small molecule antagonists of the estrogen receptor beta (ER-beta) signaling pathway (AID 1259378; active = well fitted inhibition curve with a large enough effect in the signal ratio in the repeat runs, not every such curve was filed as active; the % refers to the signal ratio; note: potency is the fitted concentration of half-maximal effect)
Summary of the method: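 ER-beta-UAS-bla HEK293T cells in 2% charcoal-stripped FBS medium treated with compound plus 1nM final 17-beta-estradiol for 16 hr at 37C. Beta-lactamase reporter read by FRET substrate fluorescence after 2 hours at room temperature.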

Measured: Potency

Androgen receptor (Homo sapiens), sequence (P10275 whole entry, looked up): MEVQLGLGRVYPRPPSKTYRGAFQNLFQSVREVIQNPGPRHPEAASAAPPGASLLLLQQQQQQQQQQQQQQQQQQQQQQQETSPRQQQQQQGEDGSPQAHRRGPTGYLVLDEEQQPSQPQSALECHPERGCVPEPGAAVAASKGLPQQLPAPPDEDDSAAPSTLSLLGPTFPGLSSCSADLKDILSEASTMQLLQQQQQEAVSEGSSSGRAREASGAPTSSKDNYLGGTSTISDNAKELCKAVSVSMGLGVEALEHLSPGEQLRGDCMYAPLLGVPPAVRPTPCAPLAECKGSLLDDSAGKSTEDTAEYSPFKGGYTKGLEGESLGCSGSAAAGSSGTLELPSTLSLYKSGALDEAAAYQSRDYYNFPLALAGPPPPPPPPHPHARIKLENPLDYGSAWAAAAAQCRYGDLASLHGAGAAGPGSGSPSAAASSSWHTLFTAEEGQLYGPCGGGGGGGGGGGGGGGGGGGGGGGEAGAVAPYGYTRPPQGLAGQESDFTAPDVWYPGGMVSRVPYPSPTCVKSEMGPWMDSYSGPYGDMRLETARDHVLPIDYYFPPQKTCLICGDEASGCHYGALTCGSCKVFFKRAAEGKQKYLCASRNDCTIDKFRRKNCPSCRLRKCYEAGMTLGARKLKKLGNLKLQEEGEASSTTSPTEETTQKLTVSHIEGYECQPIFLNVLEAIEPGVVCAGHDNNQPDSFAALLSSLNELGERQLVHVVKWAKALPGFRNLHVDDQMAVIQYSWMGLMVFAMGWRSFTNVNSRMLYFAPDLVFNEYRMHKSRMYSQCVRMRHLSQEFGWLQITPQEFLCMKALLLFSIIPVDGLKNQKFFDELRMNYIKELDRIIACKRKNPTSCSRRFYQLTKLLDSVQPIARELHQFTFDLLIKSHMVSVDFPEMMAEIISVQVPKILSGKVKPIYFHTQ
Estrogen receptor (Homo sapiens), sequence (P03372 whole entry, looked up): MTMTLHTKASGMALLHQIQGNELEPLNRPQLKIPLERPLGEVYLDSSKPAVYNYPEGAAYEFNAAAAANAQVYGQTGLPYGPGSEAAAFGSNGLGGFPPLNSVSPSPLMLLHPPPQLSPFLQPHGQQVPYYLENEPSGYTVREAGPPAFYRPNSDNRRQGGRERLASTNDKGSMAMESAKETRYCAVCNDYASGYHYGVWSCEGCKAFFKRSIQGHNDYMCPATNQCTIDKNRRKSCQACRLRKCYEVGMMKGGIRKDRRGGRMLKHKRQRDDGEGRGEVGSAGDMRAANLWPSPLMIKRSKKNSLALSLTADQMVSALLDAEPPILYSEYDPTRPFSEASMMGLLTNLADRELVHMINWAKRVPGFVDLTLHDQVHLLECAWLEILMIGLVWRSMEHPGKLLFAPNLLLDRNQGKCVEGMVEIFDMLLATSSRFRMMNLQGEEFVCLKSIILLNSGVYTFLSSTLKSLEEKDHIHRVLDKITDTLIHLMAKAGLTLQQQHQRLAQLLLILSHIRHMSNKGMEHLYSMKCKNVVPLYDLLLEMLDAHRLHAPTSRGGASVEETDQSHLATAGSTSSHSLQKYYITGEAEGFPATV
Thyrotropin receptor (Homo sapiens), sequence (P16473 whole entry, looked up): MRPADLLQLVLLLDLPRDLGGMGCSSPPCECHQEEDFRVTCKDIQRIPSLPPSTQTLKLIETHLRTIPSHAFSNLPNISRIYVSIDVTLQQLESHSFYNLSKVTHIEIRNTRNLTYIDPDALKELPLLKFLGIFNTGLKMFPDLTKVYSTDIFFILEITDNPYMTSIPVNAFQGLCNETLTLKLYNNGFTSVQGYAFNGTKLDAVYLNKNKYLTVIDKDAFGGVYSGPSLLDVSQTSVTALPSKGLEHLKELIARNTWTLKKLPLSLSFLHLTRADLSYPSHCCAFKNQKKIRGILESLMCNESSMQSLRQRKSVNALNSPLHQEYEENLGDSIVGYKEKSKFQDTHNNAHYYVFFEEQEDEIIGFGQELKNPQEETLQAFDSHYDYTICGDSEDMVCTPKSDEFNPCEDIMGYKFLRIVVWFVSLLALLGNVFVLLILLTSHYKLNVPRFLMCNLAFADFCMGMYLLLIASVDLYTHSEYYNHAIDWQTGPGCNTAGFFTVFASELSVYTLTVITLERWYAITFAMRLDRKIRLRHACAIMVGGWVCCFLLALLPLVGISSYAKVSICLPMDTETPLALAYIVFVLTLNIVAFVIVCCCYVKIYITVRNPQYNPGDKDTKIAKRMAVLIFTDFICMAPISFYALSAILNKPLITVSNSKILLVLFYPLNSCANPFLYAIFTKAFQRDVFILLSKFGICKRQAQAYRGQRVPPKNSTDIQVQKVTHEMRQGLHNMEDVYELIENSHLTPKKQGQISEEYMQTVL
Thyrotropin-releasing hormone receptor (Homo sapiens), sequence (P34981 whole entry, looked up): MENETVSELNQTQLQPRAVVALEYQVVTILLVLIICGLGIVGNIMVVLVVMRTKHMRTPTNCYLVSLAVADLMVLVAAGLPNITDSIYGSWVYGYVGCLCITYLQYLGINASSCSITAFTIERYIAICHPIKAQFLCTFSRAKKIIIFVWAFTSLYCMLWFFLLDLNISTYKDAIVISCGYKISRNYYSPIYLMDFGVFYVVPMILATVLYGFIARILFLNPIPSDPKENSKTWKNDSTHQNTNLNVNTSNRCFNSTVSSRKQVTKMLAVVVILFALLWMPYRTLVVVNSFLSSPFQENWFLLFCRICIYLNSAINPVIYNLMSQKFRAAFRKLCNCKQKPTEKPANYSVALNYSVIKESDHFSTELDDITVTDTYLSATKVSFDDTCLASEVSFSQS
Progesterone receptor (Homo sapiens), sequence (P06401 whole entry, looked up): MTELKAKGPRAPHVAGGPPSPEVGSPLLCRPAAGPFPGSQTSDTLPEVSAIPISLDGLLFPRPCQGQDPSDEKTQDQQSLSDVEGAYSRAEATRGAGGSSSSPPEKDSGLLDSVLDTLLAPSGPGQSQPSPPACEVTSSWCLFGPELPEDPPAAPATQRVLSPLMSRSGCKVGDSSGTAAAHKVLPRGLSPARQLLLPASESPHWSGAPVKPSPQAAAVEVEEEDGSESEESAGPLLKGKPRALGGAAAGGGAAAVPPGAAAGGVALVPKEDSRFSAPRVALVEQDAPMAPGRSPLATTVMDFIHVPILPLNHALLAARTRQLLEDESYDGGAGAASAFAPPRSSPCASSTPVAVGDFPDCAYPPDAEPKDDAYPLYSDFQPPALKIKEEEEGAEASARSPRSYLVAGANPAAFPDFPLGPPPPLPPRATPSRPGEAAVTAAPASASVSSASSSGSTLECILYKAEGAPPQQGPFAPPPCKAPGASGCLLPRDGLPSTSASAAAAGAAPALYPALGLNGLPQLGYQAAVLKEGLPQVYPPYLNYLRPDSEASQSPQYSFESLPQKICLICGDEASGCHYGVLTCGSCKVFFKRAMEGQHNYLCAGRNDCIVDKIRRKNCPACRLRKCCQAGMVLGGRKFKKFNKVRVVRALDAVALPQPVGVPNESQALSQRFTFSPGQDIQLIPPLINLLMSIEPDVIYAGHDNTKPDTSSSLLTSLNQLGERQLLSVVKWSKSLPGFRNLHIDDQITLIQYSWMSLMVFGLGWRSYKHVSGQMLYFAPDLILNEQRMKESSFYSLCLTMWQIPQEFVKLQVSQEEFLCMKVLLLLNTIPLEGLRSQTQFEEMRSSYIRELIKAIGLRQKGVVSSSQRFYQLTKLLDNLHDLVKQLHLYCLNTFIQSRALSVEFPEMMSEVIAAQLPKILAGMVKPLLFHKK
Estrogen receptor beta (Homo sapiens), sequence (Q92731 whole entry, looked up, the tested form may be a part): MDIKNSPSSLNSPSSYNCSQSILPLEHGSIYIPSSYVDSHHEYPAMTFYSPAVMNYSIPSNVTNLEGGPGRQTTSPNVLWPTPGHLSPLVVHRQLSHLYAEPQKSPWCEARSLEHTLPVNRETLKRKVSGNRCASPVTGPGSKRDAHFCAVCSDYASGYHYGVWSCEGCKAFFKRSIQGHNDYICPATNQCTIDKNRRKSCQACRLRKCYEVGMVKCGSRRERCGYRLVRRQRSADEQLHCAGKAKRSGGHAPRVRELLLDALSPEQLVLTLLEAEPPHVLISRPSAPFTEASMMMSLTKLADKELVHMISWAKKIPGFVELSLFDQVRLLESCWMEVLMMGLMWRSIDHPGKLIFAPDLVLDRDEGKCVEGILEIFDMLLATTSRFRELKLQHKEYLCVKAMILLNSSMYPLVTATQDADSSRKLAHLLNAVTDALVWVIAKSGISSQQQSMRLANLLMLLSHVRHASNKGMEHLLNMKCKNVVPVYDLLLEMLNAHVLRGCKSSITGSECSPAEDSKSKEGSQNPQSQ

CN(C)c1ccccc1
not listed: [18] | [19] | [20]
inactive: all other assays above

CC(C)CON=O
not listed: [15] | [16] | [18] | [19] | [20]
inactive: all other assays above

CCC[CH2][Sn]([Cl])([Cl])[CH2]CCC
inactive: [1] | [18] | [15] | [16]
active: [2] 552 nM and 1.09 µM | [3] 981 nM and 1.54 µM | [4] 1.39 µM and 1.54 µM | [7] 1.96 µM and 2.17 µM | [9] 196 nM | [10] 1.1 µM and 1.37 µM | [11] 1.1 µM and 1.37 µM | [12] 8.82 µM and 13.8 µM | [13] 7.01 µM and 15.5 µM | [17] 501 nM and 1.37 µM

CNC(=O)Oc1cccc2c1OC(C)(C)C2
not listed: [1] | [20]
inactive: all other assays above

C=CC(=O)OCC(CC)(COC(=O)C=C)COC(=O)C=C
active: [2] 62.8 µM and 24.3 µM | [3] 62.8 µM and 19.3 µM | [4] 31.5 µM and 19.3 µM | [7] 70.4 µM and 43.3 µM | [9] 25 µM and 17.2 µM | [10] 56 µM and 43.3 µM | [11] 70.4 µM and 24.3 µM | [17] 31.6 µM and 30.6 µM
not listed: [1] | [20]
inactive: all other assays above

CCOS(=O)(=O)OCC
not listed: [19] | [20]
inactive: all other assays above

CCOP(=S)(OCC)SCn1c(=O)oc2cc(Cl)ccc21
not listed: [6] | [9] | [19] | [20]
inactive: all other assays above

NC(=O)CN1CCCC1=O
not listed: [5] | [6] | [18] | [19] | [20]
inactive: all other assays above

CC(C)Nc1nc(Cl)nc(NC(C)C)n1
not listed: [18] | [19] | [20]
inactive: all other assays above

CC1(C)C(C(=O)OC(C#N)c2cccc(Oc3ccccc3)c2)C1(C)C (centres undefined)
active: [6] 61.6 µM | [9] 24500 nM
not listed: [11] | [18] | [19] | [20]
inactive: all other assays above

Clc1cccc(Cl)c1
not listed: [3] | [18] | [19] | [20]
inactive: all other assays above

O=C1Nc2ccc(Cl)cc2C(c2ccccc2)=NC1O (centres undefined)
not listed: [15] | [16] | [18] | [19] | [20]
inactive: all other assays above

CCCCCCCC[N+](C)(CCCCCCCC)CCCCCCCC
active: [20] 17.2 µM | [2] 12.2 µM and 2.73 µM and 24.3 µM | [3] 12.2 µM and 27.3 µM and 30.6 µM | [4] 12.2 µM and 43.3 µM and 24.3 µM | [7] 21.6 µM and 6.87 µM and 30.6 µM | [10] 30.6 µM | [12] 15.5 µM and 49 µM | [13] 49 µM | [17] 30.6 µM and 5.45 µM and 13.7 µM
inactive: [18] | [5] | [6] | [8]

COc1ccc(CO)cc1
not listed: [18] | [19] | [20]
inactive: all other assays above

Oc1ccc(Cl)cc1Cl
48.6 µM (active) and inactive: [14]
not listed: [5] | [6] | [19] | [20]
inactive: all other assays above

CNC(=O)CSP(=S)(OC)OC
not listed: [19] | [20]
inactive: all other assays above
